Assay [1] can be described thus: NCI Yeast Anticancer Drug Screen. Data for the rad50 strain (AID 155).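 Also: 0% = growth of vehicle-only cultures of the same strain.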 Conditions: S. cerevisiae rad50 strain growth inhibition, stronger effect = higher value. In a few lines: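 Yeast carrying a defined DNA repair defect were exposed to test compounds, and growth was compared with vehicle-treated controls to give percent inhibition.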
The nature of assay [2]: NCI Yeast Anticancer Drug Screen. Data for the mec2-1 strain (AID 157). As to conditions: S. cerevisiae mec2-1 strain, stronger effect = higher value. In a few lines:
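Cells of the genetically defined mec2-1 yeast strain are incubated with test compound. Inhibition of growth is calculated against vehicle-treated controls.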

A short description of assay [3]: NCI Yeast Anticancer Drug Screen. Data for the sgs1 mgt1 strain (AID 161).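 Also: 0% = growth of cultures given vehicle only.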 Conditions: S. cerevisiae sgs1 mgt1 strain, stronger effect = higher value. The method, boiled down:
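Mutant yeast exposed to compound; growth scored against vehicle-only wells.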

Assay [4] in a line: NCI Yeast Anticancer Drug Screen. Data for the cln2 rad14 strain (AID 165).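 Also: 0% = growth equal to vehicle treated cultures.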 As to conditions: S. cerevisiae cln2 rad14 strain, stronger effect = higher value. The method, boiled down:
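The screen exposed genetically defined yeast (cln2 rad14) to test compounds and scored growth inhibition relative to vehicle-treated controls.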

Assay [5] is described as follows: NCI Yeast Anticancer Drug Screen. Data for the bub3 strain (AID 167). As to conditions: S. cerevisiae bub3 mutant strain, stronger effect = higher value. In a few lines: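 Compounds were applied to a genetically altered yeast strain carrying a cell-cycle control defect. Growth inhibition was scored against vehicle-treated controls.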
Assay [6] can be described thus: NCI Yeast Anticancer Drug Screen. Data for the mlh1 rad18 strain (AID 175). As to conditions: S. cerevisiae mlh1 rad18 strain growth inhibition, stronger effect = higher value. In a few lines:
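Compound-treated yeast growth, normalised to vehicle controls. Strain bears defined DNA repair mutations.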

Where [7] appears, read: at 5.0 µM (retest, dose inferred, filed as 0.5).
The mark [8] stands for this setting: at 50.0 µM (retest, dose inferred, filed as 5.0).

This is part of a sample that, as a whole, favours compounds with a hit. Of some 79,000 tested, about 15% had one in any assay. Unmarked numbers belong to inactive results. The source made the active and inactive calls. Rule as the data show it: active = growth inhibition above about 70%; inactive = the rest.

Take `CC(SC1=CC(=O)c2c(Cl)ccc(O)c2C1=O)C(=O)O` (stereo not given): the growth inhibition was 10% in assay [1] (setting [7]); 13% in assay [1] (setting [8]); 5.7% in assay [1] (at 50.0 µM); 2% in assay [2] (setting [7]); 16% in assay [2] (setting [8]); 1.25% in assay [2] (at 50.0 µM). Besides, the growth inhibition in assay [3] (setting [7]) is 22%; in assay [3] (setting [8]) it was 30%; in assay [3] (at 50.0 µM), -25.1%; in assay [4] (setting [7]), -9%; in assay [4] (setting [8]), 7%; in assay [4] (at 50.0 µM), -47.5%. The growth inhibition in assay [5] (setting [7]) is 0%; in assay [5] (setting [8]), 17%; in assay [5] (at 50.0 µM), 6%; in assay [6] (setting [7]), 3%; in assay [6] (setting [8]), 26%; in assay [6] (at 50.0 µM) it was 8.35%.

As for `Cc1cc(-c2ccc(N=Nc3cc(S(=O)(=O)O)c4ccccc4c3N)c(C)c2)ccc1N=Nc1cc(S(=O)(=O)O)c2ccccc2c1N`, the growth inhibition in assay [1] (setting [7]) is 19%; in assay [1] (setting [8]) it was 82% (active); in assay [1] (at 50.0 µM), 64.6%; in assay [2] (setting [7]), 16%; in assay [2] (setting [8]) it was 60%; in assay [2] (at 50.0 µM) it was 52.1%. Besides, the growth inhibition in assay [3] (setting [7]) was 29%; in assay [3] (setting [8]) it was 69%; in assay [3] (at 50.0 µM), 66.8%; in assay [4] (setting [7]), 31%; in assay [4] (setting [8]), 48%; in assay [4] (at 50.0 µM), 30.6%. For the same molecule, the growth inhibition in assay [5] (setting [7]) was 26%; in assay [5] (setting [8]) it was 73% (active); in assay [5] (at 50.0 µM), 73.7% (active); in assay [6] (setting [7]), 32%; in assay [6] (setting [8]), 86% (active); in assay [6] (at 50.0 µM), 71% (active).

Consider `COC1=CC(=O)c2c(ccc3ncnc(N)c23)C1=O`, for which the growth inhibition is 20% in assay [1] (setting [7]); 73% (active) in assay [1] (setting [8]); 22% in assay [1] (at 50.0 µM); 15% in assay [2] (setting [7]); 15% in assay [2] (setting [8]); 3.35% in assay [2] (at 50.0 µM). The growth inhibition in assay [3] (setting [7]) was 14%; in assay [3] (setting [8]), 28%; in assay [3] (at 50.0 µM), -6%; in assay [4] (setting [7]), 18%; in assay [4] (setting [8]), 32%; in assay [4] (at 50.0 µM), 24.9%. The growth inhibition in assay [5] (setting [7]) was 19%; in assay [5] (setting [8]), -11%; in assay [5] (at 50.0 µM) it was 17.5%; in assay [6] (setting [7]), 13%; in assay [6] (setting [8]) it was 59%; in assay [6] (at 50.0 µM), -4.3%.

For the molecule `S=c1[nH]c2cc(Cl)ccc2s1.[Zn+2]`, the growth inhibition is -2% in assay [1] (setting [7]); 91% (active) in assay [1] (setting [8]); 95.3% (active) in assay [1] (at 50.0 µM); 8% in assay [2] (setting [7]); 96% (active) in assay [2] (setting [8]); 97.8% (active) in assay [2] (at 50.0 µM). The growth inhibition is 3% in assay [3] (setting [7]); 97% (active) in assay [3] (setting [8]); 93.3% (active) in assay [3] (at 50.0 µM); -2% in assay [4] (setting [7]); 95% (active) in assay [4] (setting [8]); 96.7% (active) in assay [4] (at 50.0 µM). Besides, the growth inhibition was 12% in assay [5] (setting [7]); 92% (active) in assay [5] (setting [8]); 97% (active) in assay [5] (at 50.0 µM); 0% in assay [6] (setting [7]); 96% (active) in assay [6] (setting [8]); 97.5% (active) in assay [6] (at 50.0 µM).

Consider `CCOP(=O)(OCC)C(NC(=O)OCC(Cl)(Cl)Cl)n1nnc(C(=O)OC)c1C(=O)OC` (stereo not given), for which the growth inhibition is -7% in assay [1] (setting [7]); 79% (active) in assay [1] (setting [8]); -8.8% in assay [1] (at 50.0 µM); -4% in assay [2] (setting [7]); 46% in assay [2] (setting [8]); 4.15% in assay [2] (at 50.0 µM). Also, the growth inhibition was -6% in assay [3] (setting [7]); 89% (active) in assay [3] (setting [8]); 10.6% in assay [3] (at 50.0 µM); -3% in assay [4] (setting [7]); 69% in assay [4] (setting [8]); 36.4% in assay [4] (at 50.0 µM). The growth inhibition was -1% in assay [5] (setting [7]); 92% (active) in assay [5] (setting [8]); -0.7% in assay [5] (at 50.0 µM); -1% in assay [6] (setting [7]); 70% (active) in assay [6] (setting [8]); -1.15% in assay [6] (at 50.0 µM).

On to `C=C1CC/C=C(/C(=O)O)CC[C@H]2[C@@H]1CC2(C)C`, for which the growth inhibition was -5% in assay [1] (setting [7]); 58% in assay [1] (setting [8]); 63.6% in assay [1] (at 50.0 µM); 4% in assay [2] (setting [7]); 71% (active) in assay [2] (setting [8]); 60.1% in assay [2] (at 50.0 µM). For the same molecule, the growth inhibition in assay [3] (setting [7]) was 3%; in assay [3] (setting [8]), 68%; in assay [3] (at 50.0 µM) it was 57.4%; in assay [4] (setting [7]) it was -6%; in assay [4] (setting [8]), 50%; in assay [4] (at 50.0 µM) it was 53.6%. The growth inhibition in assay [5] (setting [7]) was 0%; in assay [5] (setting [8]), 78% (active); in assay [5] (at 50.0 µM), 69.5%; in assay [6] (setting [7]), -1%; in assay [6] (setting [8]), 74% (active); in assay [6] (at 50.0 µM) it was 53.2%.

On to `Cc1c2ncccc2cc2oc3ccccc3c(=O)c12`, for which the growth inhibition in assay [1] (setting [7]) is 67%; in assay [1] (setting [8]), 9%; in assay [1] (at 50.0 µM) it was 62.7%; in assay [2] (setting [7]) it was 24%; in assay [2] (setting [8]), 78% (active); in assay [2] (at 50.0 µM) it was 14.8%. The growth inhibition is 37% in assay [3] (setting [7]); 6% in assay [3] (setting [8]); 24.4% in assay [3] (at 50.0 µM); 16% in assay [4] (setting [7]); 37% in assay [4] (setting [8]); 13.8% in assay [4] (at 50.0 µM). The growth inhibition in assay [5] (setting [7]) was 15%; in assay [5] (setting [8]), 75% (active); in assay [5] (at 50.0 µM) it was 19.9%; in assay [6] (setting [7]), 23%; in assay [6] (setting [8]), 10%; in assay [6] (at 50.0 µM), 68.7%.

Take `O=C1COCC(=O)OCCOCCSCCOCCO1`: the growth inhibition in assay [1] (setting [7]) is 5%; in assay [1] (setting [8]), 11%; in assay [1] (at 50.0 µM), -4.6%; in assay [2] (setting [7]) it was 0%; in assay [2] (setting [8]) it was 5%; in assay [2] (at 50.0 µM), -1.2%. Moreover, the growth inhibition in assay [3] (setting [7]) was 1%; in assay [3] (setting [8]), 1%; in assay [3] (at 50.0 µM), -7%; in assay [4] (setting [7]) it was 4%; in assay [4] (setting [8]), 41%; in assay [4] (at 50.0 µM), 37.2%. Further, the growth inhibition in assay [5] (setting [7]) was -4%; in assay [5] (setting [8]), 4%; in assay [5] (at 50.0 µM), 8.75%; in assay [6] (setting [7]) it was 8%; in assay [6] (setting [8]), 15%; in assay [6] (at 50.0 µM) it was 7.75%.

In the case of `CCOc1ccccc1NC(=O)/C(Cl)=C(\Cl)C(=O)O`, the growth inhibition in assay [1] (setting [7]) is 100% (active); in assay [1] (setting [8]) it was 99% (active); in assay [1] (at 50.0 µM), 99% (active); in assay [2] (setting [7]), 100% (active); in assay [2] (setting [8]), 100% (active); in assay [2] (at 50.0 µM), 98.3% (active). In addition, the growth inhibition in assay [3] (setting [7]) was 100% (active); in assay [3] (setting [8]) it was 100% (active); in assay [3] (at 50.0 µM), 95.2% (active); in assay [4] (setting [7]) it was 100% (active); in assay [4] (setting [8]) it was 99% (active); in assay [4] (at 50.0 µM), 56.8%. Further, the growth inhibition was 100% (active) in assay [5] (setting [7]); 100% (active) in assay [5] (setting [8]); 64.4% in assay [5] (at 50.0 µM); 100% (active) in assay [6] (setting [7]); 100% (active) in assay [6] (setting [8]); 76% (active) in assay [6] (at 50.0 µM).

On to `C=CCNc1nc2c(s1)C(=O)c1ccccc1C2=O`, for which the growth inhibition in assay [1] (setting [7]) is 95% (active); in assay [1] (setting [8]) it was 98% (active); in assay [1] (at 50.0 µM), 90.8% (active); in assay [2] (setting [7]) it was 99% (active); in assay [2] (setting [8]), 99% (active); in assay [2] (at 50.0 µM), 93.3% (active). The growth inhibition was 100% (active) in assay [3] (setting [7]); 99% (active) in assay [3] (setting [8]); 93.9% (active) in assay [3] (at 50.0 µM); 76% (active) in assay [4] (setting [7]); 99% (active) in assay [4] (setting [8]); 91.8% (active) in assay [4] (at 50.0 µM). In addition, the growth inhibition was 99% (active) in assay [5] (setting [7]); 99% (active) in assay [5] (setting [8]); 91.9% (active) in assay [5] (at 50.0 µM); 98% (active) in assay [6] (setting [7]); 98% (active) in assay [6] (setting [8]); 88% (active) in assay [6] (at 50.0 µM).

These data come from PubChem BioAssay (NCI).
